Values without a mark were called inactive. Calls of active or inactive are those of the source. The call rests on the fitted dose curve; in most records, active means well fitted curve in the direction sought with a large enough effect in the repeat runs; inconclusive means weak or mixed curves; inactive means flat fitted curve, though single readings scatter. Positions of bridges follow the written chain, without caps; N, C: chain ends. Non-standard residues stand in square brackets, D forms with d. Residues, ends and D or L forms follow the SMILES beside them. *: point of attachment. Dab(CH2SO3H) = N[C@@H](CCNCS(=O)(=O)O)C(=O)O; X3 = CC[C@@H](C)CCCCC(=O)*; Dab = NCC[C@H](N)C(=O)O
Test: qHTS assay to test for compound auto fluorescence at 535 nm (green) in HepG2 cell free culture (AID 720686)
Conditions: Cell-free medium, green autofluorescence 485/535 nm; series mostly up to 46 µM; fluorescence, % of fluorescein control: at the top concentration
Source text: U.S. Tox21 Program National Center for Advancing Translational Sciences [NCATS] NIH Chemical Genomics Center [NCGC] U.S. Environmental Protection Agency [EPA] National Institutes of Environmental Health Sciences [NIEHS] National Toxicology Program [NTP] U.S. Food and Drug Administration [FDA] Tox21 Assay Overview: Compound auto fluorescence often interferes with screening of the compound library against various biological targets and signaling pathways. Some of these compounds may have fluorophoric properties. Such properties may interfere with the assay outputs resulting in false positives and/or negatives. To decrease such complications and ensure the compound activities are relevant in terms of biological response, the Tox21 10K compound library was screened for auto fluorescence. From the fluorophores used as reporter signals in our screening assays, the auto fluorescence equivalencies of compounds against three fluorophores have been evaluated: Triamterene, Fluorescein and Rose Bengal sodium for blue, green and red fluorescence, respectively. The fluorescence intensities were measured using Excitation/Emission wavelengths at 405/460nm, 485/535nm and 540/590nm for blue, green and red labels, respectively. This assay includes the green fluorescence data.
Tox21 Assay Protocol Summary: 5 uL of culture medium (MEM containing 10% FBS) per well was dispensed into black wall/clear bottom 1536-well plates using a Multidrop Combi Dispenser (ThermoFisher Scientific, Waltham, MA). After 23 nL compound or DMSO vehicle was transferred into assay plate by a pintool work station (Kalypsys, San Diego, CA), fluorescence intensities in the assay plates were measured by an Envision (PerkinElmer, Shelton, CT) plate reader using three labels for measuring blue, green and red fluorescence at […] 460, 535 and 590nm respectively.
On the % scale 0 is the no-effect control and ±100 the full control effect.

| SMILES | fluorescence, % of fluorescein control | Potency |
| --- | --- | --- |
| N=C(N)n1cccn1 | 0.0017% |  |
| CC[C@@H](C)CCCCC(=O)N[C@@H](CCNCS(=O)(=O)O)C(=O)N[C@H](C(=O)N[C@@H](CCNCS(=O)(=O)O)C(=O)N[C@H]1CCNC(=O)[C@H]([C@@H](C)O)NC(=O)[C@H](CCNCS(=O)(=O)O)NC(=O)[C@H](CCNCS(=O)(=O)O)NC(=O)[C@H](CC(C)C)NC(=O)[C@@H](CC(C)C)NC(=O)[C@H](CCNCS(=O)(=O)O)NC1=O)[C@@H](C)O (X3-[Dab(CH2SO3H)]T[Dab(CH2SO3H)][Dab][Dab(CH2SO3H)][dL]L[Dab(CH2SO3H)][Dab(CH2SO3H)]T; lactam 4-C) | 0.0939% |  |
| C=CC(N)CCC(=O)O (stereo not given) | -0.144% |  |
| CCCCCCCCCC(=O)NO |  | inactive |
| C[C@H]1O[C@@H](O[C@H]2CC[C@@]3(C)[C@H](CC[C@@H]4[C@@H]3C[C@@H](O)[C@]3(C)[C@@H](C5=CC(=O)OC5)CC[C@]43O)C2)C[C@H](O)[C@@H]1O[C@H]1C[C@H](O)[C@H](O[C@H]2C[C@H](O)[C@H](O[C@@H]3O[C@H](CO)[C@@H](O)[C@H](O)[C@H]3O)[C@@H](C)O2)[C@@H](C)O1 | -0.015% |  |
| CN1CC[C@H](c2c(O)cc(O)c3c(=O)cc(-c4ccccc4Cl)oc23)[C@H](O)C1 | -0.0022% |  |
| CCCCCCCC[N+](C)(C)CCCCCCCC |  | inactive |
| CCOc1cc(CC(=O)N[C@@H](CC(C)C)c2ccccc2N2CCCCC2)ccc1C(=O)O | 0.186% [at 18.6 µM] |  |
| CC(C)C[C@H](NC(=O)[C@@H](COC(C)(C)C)NC(=O)[C@H](Cc1ccc(O)cc1)NC(=O)[C@H](CO)NC(=O)[C@H](Cc1c[nH]c2ccccc12)NC(=O)[C@H](Cc1cnc[nH]1)NC(=O)[C@@H]1CCC(=O)N1)C(=O)N[C@@H](CCCN=C(N)N)C(=O)N1CCC[C@H]1C(=O)NNC(N)=O |  | inactive |
| CCC(NC(C)C)C(O)c1ccc(O)c(O)c1 (stereo not given) | -0.0071% |  |
| O=c1[nH]c(=O)n([C@H]2C[C@H](O)[C@@H](CO)O2)cc1/C=C/Br | -0.0957% |  |
| O=C(O)[C@H]1CN(C/C=C/P(=O)(O)O)CCN1 | 0.111% |  |
| CCN1CCCC1CNC(=O)c1cc(S(=O)(=O)CC)ccc1OC (stereo not given) |  | inactive |
| Cc1ccc2nc(-c3ccc(N)cc3)sc2c1S(=O)(=O)O | 0.51% |  |
| O=C(CCN1CCC(c2ccccc2)C1)c1ccc2c(c1)OCCO2 (stereo not given) | 0.0025% |  |
| Cc1ccc(Cl)c(N)c1Cl | -0.0034% [at 91.3 µM] |  |
| FC(F)(F)C(F)(F)C(F)(F)C(F)(F)C(F)(F)F | 0.0649% |  |
| CC12CCC(C1)C(C)(C)C2=O (stereo not given) | -0.0512% |  |
| FC(F)(F)COCC(F)(F)F | 0.0265% |  |
| N#Cc1c(N(CC(=O)O)CC(=O)O)sc(C(=O)O)c1CC(=O)O | 0.0978% |  |

| SMILES | fluorescence, % of fluorescein control | Potency |
| --- | --- | --- |
| CCC(=O)OC(OP(=O)(CCCCc1ccccc1)CC(=O)N1C[C@H](C2CCCCC2)C[C@H]1C(=O)O)C(C)C (stereo not given in full) | 0.0312% |  |
| NCCCC(=O)O | -0.134% |  |
| NCC(O)CC(=O)O (stereo not given) | 0.0048% |  |
| NCCO/C=C/[C@H](N)C(=O)O | -0.0437% |  |
| CC(CNC(=O)c1cccnc1)NC(=O)c1cccnc1 (stereo not given) | -0.0183% |  |
| c1ccc(-n2cnnn2)cc1 | 0.0134% |  |
| Clc1nc(C(Cl)(Cl)Cl)c(Cl)c(Cl)c1Cl | -0.0176% [at 91.3 µM] |  |
| CN(C/C=C/c1ccccc1)Cc1cccc2ccccc12 | 0.0132% |  |
| S=C1NC=NC2N=CNC12 (stereo not given) | 0.0038% [at 91.3 µM] |  |
| CN[C@H]1CC[C@@H](c2ccc(Cl)c(Cl)c2)c2ccc(S(N)(=O)=O)cc21 | 0.0681% [at 91.3 µM] |  |
| CCc1cn([C@H]2C[C@H](O)[C@@H](CO)O2)c(=O)[nH]c1=O | -0.0409% |  |
| C=CC[N@@+]12CC[C@@]34c5ccccc5N5/C=C6/[C@H]7C[C@H]8[C@@]9(CC[N@@+]8(CC=C)C/C7=C/CO)c7ccccc7N(/C=C(/[C@@H](C[C@@H]31)/C(=C\CO)C2)[C@H]54)[C@@H]69 | -0.0311% [at 18.6 µM] |  |
| O=C1c2ccccc2-c2n[nH]c3cccc1c23 | 0.65% |  |
| CON=C1C[C@]2(C[C@@H]3C[C@@H](C/C=C(\C)C[C@@H](C)/C=C/C=C4\CO[C@@H]5[C@H](O)C(C)=C[C@@H](C(=O)O3)[C@]45O)O2)O[C@H](/C(C)=C/C(C)C)[C@H]1C |  | inactive |
| C[N+]1(CCCCC[N+]2(C)CCCC2)CCCC1 | 0.0411% |  |
| CCC(C)(C)c1ccc(CC(C)CN2C[C@@H](C)O[C@@H](C)C2)cc1 (stereo not given in full) | 0.0105% |  |
| CCCCCCCCCCCCCCCC(=O)OC[C@H](COP(=O)([O-])OCC[N+](C)(C)C)OC(=O)CCCCCCCCCCCCCCC | -0.0239% |  |
| CC(=O)N(C)C |  | inactive |
| COC(=O)C[C@](O)(CCCC(C)(C)O)C(=O)O[C@@H]1C(OC)=CC23CCCN2CCc2cc4c(cc2[C@H]13)OCO4 (stereo not given in full) |  | inactive |
| C[C@]12O[C@H](C[C@]1(O)CO)n1c3ccccc3c3c4c(c5c6ccccc6n2c5c31)CNC4=O | -0.477% |  |

Reference: PubChem BioAssay (Tox21)
